Compounds with a hit are over-represented: about 21% of the library has one in this group of screens.
NS1 inh: blocks influenza NS1 protein function. Potency, µM (series often up to 46.1 µM), inactives show at the highest dose activity, positive = more growth. hit rate 0.4% among 270,000. AID 2326; calls by dose curve; further: potency means the concentration at half of the fitted maximal effect; actives are rising curves; nearly all actives have a fitted effect of over 50% in size
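S. cerevisiae expressing influenza A NS1, grown in glucose, washed, then diluted 1:100 into pH 6.0 -URA galactose medium with 23 nl compound. Growth recovery read as OD600; NS1-free strain serves as control.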
Pf growth 96h: P. falciparum growth inhibition at 96 hours; P. falciparum luciferase reporter growth, 96 h; Potency, µM (doses to about 28.7 µM), for the others: top-dose activity change, negative = inhibition, actives largely listed as inhibitors; hit rate 6.9% among 320,000; AID 504834; further: potency means the concentration at half of the fitted maximal effect; on the % scale 0 is the no-effect control and ±100 the full control effect
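P. falciparum expressing integrated firefly luciferase grown in erythrocytes (2% hematocrit, 0.05% parasitemia final) with compounds for 96 hours at 37 C, 5% CO2. Growth inhibition read as loss of luminescence after adding luciferase detection reagent.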
Shiga toxin inh: Shiga toxin inhibition; Vero cells, Shiga toxin protein synthesis inhibition reporter; inhibition, % at 38.7 µM; hit rate 9.2% among 290,000; AID 2315; in the data active means inhibition mostly above about 28%, no sharp cut-off; inactive means mostly below about 43%; further: 0% is about no effect
SARS PLpro yeast: inhibitors of SARS-CoV papain-like protease in yeast; S. cerevisiae expressing SARS-CoV PLpro, growth rescue; Potency, µM (doses to about 32.9 µM), inactives show top-dose activity, positive = growth rescue, actives largely listed as activators; hit rate 0.19% among 330,000; AID 485353; calls by dose curve; further: potency means the concentration at half of the fitted maximal effect; 0% is about no effect; nearly all actives have a fitted effect of over 55% in size
CHX counter: counter-screen for Shiga toxin inhibitors: cycloheximide protein synthesis inhibition; cell reporter, cycloheximide protein synthesis inhibition counterscreen; max response, %; hit rate 12% among 300,000; AID 2314; in the data active means max response mostly above about 13%, no sharp cut-off; inactive means mostly below about 14%; further: read at 38.3 µM for the half of the compounds with a filed dose; 0% is about no effect
Pf growth 48h: inhibits P. falciparum growth in the first generation, 48 h | P. falciparum luciferase growth in erythrocytes, 48 h | Potency, µM (highest dose often 28.7 µM), for inactives: at the top dose activity change, negative = inhibition, most hits filed as inhibitors | hit rate 5.9% among 310,000; further: potency means the concentration at half of the fitted maximal effect; on the % scale 0 is the no-effect control and ±100 the full control effect
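Cell-based growth assay: transgenic P. falciparum expressing firefly luciferase, cultured in red cells within RPMI 1640 containing 0.5% w/v Albumax, 24 mM bicarbonate and gentamycin. A drop in luciferase activity indicates inhibition.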
* hit, by the source's call; ? = inconclusive; . = not tested or not shown; [ ] = dose if it differs, or a comment. Unless noted, the call rests on the fitted dose curve; in most records, active means well fitted inhibition curve with a large enough effect; inconclusive means small, poorly fitted or top-dose-only effect, or another doubt; inactive means no such curve, though single readings can be large or run the other way.

SMILES	NS1 inh	Pf growth 96h	Shiga toxin inh	SARS PLpro yeast	CHX counter	Pf growth 48h
CCC(Sc1nc(N)c(NC(=O)c2ccc(OC)cc2)c(=O)[nH]1)C(=O)O (stereo unspecified)	.	48%	20	0%	-4	32%
COc1cccc(NC(=O)C2CCCN(S(=O)(=O)c3cccc4cccnc34)C2)c1 (stereo unspecified)	-34%	?	-14	13%	-2	?
CCn1c(COC(=O)CNC(=O)c2ccccc2)nc2cc(S(=O)(=O)N(C)C)ccc21	.	60%	.	4%	.	1%
COc1ccc(Cc2nnc(SC(C)C(=O)Nc3ccc(C(N)=O)cc3)o2)cc1 (stereo unspecified)	.	8%	.	.	.	1%
COc1ccc(OC)c(NC(=O)C(C)N2c3cccc4cccc(c34)S2(=O)=O)c1 (stereo unspecified)	?	-25%	-7	-2%	-2	-15%
COc1cc(SC)ccc1C(=O)Nc1ccc2c(c1)CCC2	-7%	-49%	96*	-3%	31*	49%
CCOc1ccc(NC(=O)N2CCC(n3nnc4ccccc43)CC2)cc1	-7%	6%	16	-1%	-2	?
Sc1nnc(-c2ccc(Cl)cc2)n1Cc1ccccc1	.	?	.	7%	.	?
Cc1cc(Cl)cc2sc(NC(=O)C3CC3)nc12	-1%	68%	15	3%	11*	38%
O=C(N/N=C/c1cccc2nccnc12)c1ccccc1O	-10%	?	37*	-2%	19*	?
COC(=O)c1ccc(NC(=S)NCCc2ccc(OC)cc2)cc1	9%	-13%	-3	0%	1	?
Cn1c(=O)c2c(-c3ccc(OC(F)F)cc3)cc(-c3ccccc3)nc2n(C)c1=O	-3%	?	2	1%	-1	?
COc1ccccc1NC(=O)C(=O)N/N=C/c1cccs1	-31%	-1%	99*	-47%	38*	90%
CN(C(=O)CSc1nnc(-c2cccs2)o1)C1CCS(=O)(=O)C1 (stereo unspecified)	.	19%	3	-4%	-2	12%
Cc1cccc(N(Cc2ccccc2)C(=O)CN2C(=O)NC3(CCCCC3C)C2=O)c1 (stereo unspecified)	.	12µM*	.	1%	.	?
COc1ccc(/C=N/N2CCN(c3ccccc3OC)CC2)cc1OC	-35%	7%	36	-2%	17*	13%
CSc1nnc(C)c(=O)[nH]1	11%	15µM*	-2	13%	5	-18%
CC1CCC(=NNC(=O)Cc2ccccc2)CC1 (stereo unspecified)	8%	?	9	-4%	14*	?
COC(=O)c1ccc(N)c(N=CC2=C(O)CC(C)(C)CC2=O)c1	26%	62%	19*	25%	50*	25%
COc1ccc(CN(C2CC2)S(=O)(=O)c2ccccc2Br)cc1	.	.	.	1%	.	.
COC(=O)c1c(NC(=O)CN2CCC3(O)CCCCC3C2c2ccc(OC)cc2OC)sc(C)c1C (stereo unspecified)	12%	-18%	-5	-34%	7	12µM*
CCCCS/C(N)=N/N=C/c1cc(C)ccc1O	-11%	.	82*	-5%	44*	71%
CCOC(=O)CN1C(=O)S/C(=C/c2ccc(C)o2)C1=O	-20%	10%	46*	-3%	24*	18%
Cc1ccc(NCc2ccncc2)c(Br)c1	2%	-1%	33*	-1%	12	-18%
Cc1cccc(Nc2nc(N)nc(CSC(=S)N3CCOCC3)n2)c1	-5%	29%	1	8%	7	48%
SMILES	NS1 inh	Pf growth 96h	Shiga toxin inh	SARS PLpro yeast	CHX counter	Pf growth 48h
Cc1ccc(/C=C/C(=O)NCCCc2ccccc2)cc1	-2%	21%	14	0%	19*	9%
O=C1CC(N2CCC(C(=O)N3CCCCC3)CC2)C(=O)N1 (stereo unspecified)	-9%	15%	-2	0%	-2	11%
COc1ccc(S(=O)(=O)NCCCC(=O)Nc2ccc(Sc3ccc(N)cc3)cc2)cc1	.	.	-6	.	5	.
CCOc1ccc(CCNC(=O)c2ccc(Cl)c(S(=O)(=O)N3CCOCC3)c2)cc1OCC	.	?	.	5%	.	12µM*
Cc1ccc(NC(=O)Nc2cc(C)on2)cc1	.	?	75*	1%	47*	390%
CCC(C)(C)n1nnnc1C(c1cccnc1)N1CCN(c2cccc(C(F)(F)F)c2)CC1 (stereo unspecified)	-116%	0%	-16	-30%	-3	9.3µM*
CC(C)CCC(C(=O)O)C(C)CC(=O)Nc1ccn(-c2ccccc2)n1 (stereo unspecified)	11%	0%	-10	2%	0	30%
OCc1cc(CO)c(O)c(CCc2ccccc2)n1	3%	4.7µM*	-9	-5%	-2	.
CCn1nc(C)cc1C(=O)N1CCc2c([nH]c3ccccc23)C1c1cc(F)ccc1F (stereo unspecified)	5%	?	82*	0%	55*	?
COc1cc2nc(SCc3ccc(Cl)cc3Cl)n(Cc3cccs3)c(=N)c2cc1OC	?	13µM*	-14	-8%	-2	?
O=C(Nc1ccncc1)OCc1ccccc1	-20%	40%	.	-1%	-1	?
CN(CC(=O)N1CCc2ccccc2C1)c1ccccc1	-3%	14%	-5	2%	-4	2%[0.00184 µM]
COc1cc(C(=S)N2CCOCC2)ccc1OC(=O)c1cc(OC)c(OC)c(OC)c1	0%	0%	3	1%	-2	.
CC(C)c1nnc(NC(=O)Cc2ccc(Br)cc2)s1	2%	-13%	-11	9%	-2	12%
COc1ccc(CN(C)Cc2nc3scc(-c4ccccc4)c3c(=O)[nH]2)cc1OC	7%	?	-4	14%	-2	?
COc1ccc(OCC(=O)Nc2ccc(N3CCN(C(=O)c4ccco4)CC3)cc2)cc1	1%	20%	-7	-2%	9	0%
COc1ccc(/C=C/C2=Nc3ccccc3NC(C)(C)C2)cc1OC	-6%	?	59*	-2%	42*	?
COc1ccccc1/C=C/C=N/N1CCN(c2ccccn2)CC1	-8%	25%	-9	-1%	-4	?
COc1ccc(Cc2nc3ccc(C(=O)N4CCN(C)C(C)C4)cc3o2)cc1OC (stereo unspecified)	-5%	-2%	9	-2%	11*	0%
O=C(COC(=O)CC1SC(N2CCCC2)=NC1=O)Nc1ccc(Br)cc1 (stereo unspecified)	.	80%	.	0%	.	59%
O=C(c1ccc2nc(N3CCCCC3)sc2c1)N1CCN(c2ccccn2)CC1	-107%	-85%	11	-17%	23*	0%
Cc1cc(C)nc(NC(=O)c2cc3ccccc3o2)n1	-20%	15%	39	1%	4	31%
O=C(COC(=O)C1=COCCO1)Nc1ccc2c(c1)OCO2	8%	2%	154	2%	39*	8%

High-throughput results as filed in PubChem.
